Data published in the supplement of paper PMC9446081.
Among all 39,000 compounds or so, about 220 (0.56%) showed activity. This is one part of a sample in which actives are shown more often than they occur. Unmarked numbers belong to inactive results.

System: Escherichia coli K-12 BW25113
Test: relative growth (OD600 normalised to plate interquartile mean) (fraction); higher = less growth inhibition, active = 0.2 or less
Details: 50 µM; LB; incubation time: overnight (16-24 h)
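Note: Wild-type cells incubated without shaking, value is the mean of two biological replicates.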

Structure (SMILES) | relative growth
CCNC(=O)c1csc(N)n1 | 0.971
O=C1OC(=O)[C@H]2[C@@H]1[C@H]1CC[C@H]2O1 | 0.16 (active)
C[C@H]1CN([C@@H](C)CO)C(=O)Cc2cc(NC(=O)CCN3CCOCC3)ccc2O[C@@H]1CN(C)S(=O)(=O)c1cn(C)cn1 | 1.03
C[C@H]1CN([C@@H](C)CO)C(=O)c2cc(NC(=O)CCCCCC(=O)Nc3ccccc3N)ccc2O[C@H]1CN(C)S(=O)(=O)c1cn(C)cn1 | 1.01
C[C@H]1CN([C@@H](C)CO)C(=O)c2c(c3ccccc3n2C)-c2ccccc2CO[C@@H]1CN(C)Cc1cccc(F)c1 | 0.962
NC[C@H]1O[C@H](O[C@H]2[C@H](O)[C@@H](O[C@H]3O[C@H](CO)[C@@H](O)[C@H](N)[C@H]3O)[C@H](N)C[C@@H]2N)[C@H](N)C[C@@H]1O | 0.0393 (active)
C[C@@H]1CCCCO[C@H](CN(C)C(=O)Nc2ccc(F)cc2)[C@@H](C)CN([C@H](C)CO)C(=O)c2cc(NC(=O)c3ccccc3)ccc2O1 | 1.04
O=C(O)P(=O)(O)O | 0.0351 (active)
C[C@@H]1CN([C@@H](C)CO)C(=O)c2cc(-c3cccc(C(=O)N(C)C)c3)cnc2O[C@H]1CN(C)C(=O)Cc1ccccn1 | 0.986
Cc1ccc(S(=O)(=O)N[C@H]2CC[C@H](CCNC(=O)CN3CCOCC3)O[C@@H]2CO)cc1 | 1
COc1ccccc1-c1cnc2c(c1)C(=O)N([C@@H](C)CO)C[C@@H](C)[C@H](CN(C)C(=O)c1cccnc1)O2 | 1.02
N[C@@H]1CC[C@@H](c2ccc(Cl)c(Cl)c2)c2ccccc21 | 0.0794 (active)
CNC(=O)CN1CCOC[C@@]2(C1)CN(C(=O)c1ccn[nH]1)CCO2 | 0.952
C[C@@H]1CN([C@H](C)CO)C(=O)c2cc(NC(=O)Nc3ccc(C(F)(F)F)cc3)ccc2O[C@H]1CN(C)Cc1ccc(C(F)(F)F)cc1 | 1.02
CCCc1nc2c(=O)n(C)c(=O)[nH]c2n1C | 0.999
OC[C@H]1O[C@H](n2nnc3ccccc32)[C@@H](O)[C@@H](O)[C@@H]1O | 0.989
Cc1noc(C)c1NC(=O)Nc1ccc2c(c1)C(=O)N([C@@H](C)CO)C[C@H](C)[C@@H](CN(C)S(=O)(=O)c1ccccc1)O2 | 0.987
Cc1noc(C)c1S(=O)(=O)Nc1cccc2c1O[C@H](CN(C)S(=O)(=O)c1cccs1)[C@H](C)CN([C@@H](C)CO)C2=O | 1
CC(Cc1cccc(C(F)(F)F)c1)NCCOC(=O)c1ccccc1.Cl (configuration not stated) | 0.815
COC12C(COC(N)=O)C3=C(C(=O)C(C)=C(N)C3=O)N1CC1NC12 (configuration not stated) | 0.0503 (active)
COc1ccc(S(=O)(=O)N(C)C[C@H]2Oc3cc(C#CC4CCCC4)ccc3S(=O)(=O)N([C@@H](C)CO)C[C@H]2C)cc1 | 1.04
CN(C)[C@@H]1C(=O)[C@@H](C(=O)NCNCCCC[C@H](N)C(=O)O)C(=O)[C@@]2(O)C(=O)[C@@H]3C(=O)c4c(O)cccc4[C@@](C)(O)[C@H]3C[C@@H]12 | 0.977
O=c1[nH]cc(Nc2ccccc2)c(=O)[nH]1 | 1.01

Structure (SMILES) | relative growth
COc1ccc(NC(=O)Nc2ccc3c(c2)C(=O)N([C@@H](C)CO)C[C@H](C)[C@H](CN(C)C(=O)Nc2ccc(OC)cc2)OCCCC[C@H](C)O3)cc1 | 0.996
Oc1c(Cl)cc(Cl)cc1Sc1cc(Cl)cc(Cl)c1O | 0.202
C[C@H](CO)N1C[C@H](C)[C@@H](CN(C)Cc2ccncc2)Oc2c(NS(=O)(=O)c3ccc(F)cc3)cccc2C1=O | 1
Cc1noc(C)c1NC(=O)Nc1ccc2c(c1)C(=O)N([C@@H](C)CO)C[C@@H](C)[C@H](CN(C)S(=O)(=O)c1ccc(F)cc1)OCCCC[C@H](C)O2 | 1.03
C[C@H]1CN([C@@H](C)CO)C(=O)c2cccc(NC(=O)C3CC3)c2O[C@@H]1CN(C)S(=O)(=O)c1ccc(Cl)cc1 | 1
CO[C@@H]1CN(C)C(=O)c2cc(NS(=O)(=O)CC(F)(F)F)ccc2OC[C@@H](C)N(C(=O)c2ccc3c(c2)OCO3)C[C@H]1C | 0.937
CN1CCN(CC(=O)N2c3ccccc3C(=O)Nc3cccnc32)CC1.Cl.Cl | 1.08
C[C@@H]1CN([C@H](C)CO)C(=O)c2cc(NC(=O)Nc3ccc(F)cc3)ccc2O[C@@H]1CN(C)S(=O)(=O)c1cn(C)cn1 | 1.01
Oc1ccccc1/N=C/c1ccncc1 | 0.953
Cc1cc(C)c(NC(=O)[C@@H](N)Cc2ccccc2)c(Cl)c1 | 1.02
NC(=O)c1cc[n+](CC2=C(C(=O)O)N3C(=O)[C@@H](NC(=O)Cc4cccs4)[C@H]3SC2)cc1 | 1.04
C[C@@H]1CN([C@@H](C)CO)C(=O)Cc2cc(NS(=O)(=O)c3ccc(F)cc3)ccc2O[C@@H]1CN(C)S(C)(=O)=O | 1
CSC1=N[C@@]2(C)CCCC[C@@H]2c2c1ccc1ccccc21 | 1.01
C[N+](C)(CCOc1ccccc1)Cc1ccccc1.O=C([O-])c1cc2ccccc2cc1O | 0.93
C[C@@H]1CCCCO[C@H](CN(C)S(=O)(=O)c2ccc(Cl)cc2)[C@@H](C)CN([C@H](C)CO)C(=O)c2cc(NC(=O)c3ccncc3)ccc2O1 | 1.01
CN(C)c1ccc(O)c2c1C[C@H]1C[C@H]3[C@H](N(C)C)C(=O)C(C(N)=O)=C(O)[C@@]3(O)C(=O)[C@H]1C2=O | 0.184 (active)
C[C@H]1CN([C@@H](C)CO)C(=O)Cc2cc(NC(=O)C3CCCCC3)ccc2O[C@@H]1CN(C)S(C)(=O)=O | 0.992
CNC1C(OC2OC(CO)C(N)C(O)C2O)OC2CC(N)C(OC3C(N)CC(N)C(O)C3O)OC2C1O.O=S(=O)(O)O (configuration not stated) | 1.2
O=C(C[C@@H]1C[C@H]2c3cc(NC(=O)Nc4ccc(C(F)(F)F)cc4)ccc3O[C@H]2[C@H](CO)O1)NCc1ccc(Cl)cc1 | 0.984
COCCNC(=O)C[C@@H]1C[C@@H]2c3cc(NS(C)(=O)=O)ccc3O[C@@H]2[C@H](CO)O1 | 1
NC(=O)[C@@H]1C(=O)C[C@@H]2C[C@@H]3Cc4cccc(O)c4C(=O)[C@@H]3C(=O)[C@]2(O)C1=O | 0.164 (active)
Cl.N=C(N)n1cccn1 | 0.042 (active)
CN(C)C1C(O)=C(C(N)=O)C(=O)C2(O)C(O)=C3C(=O)c4c(O)ccc(Cl)c4C(O)C3CC12.Cl (configuration not stated) | 0.0565 (active)

Structure (SMILES) | relative growth
O=C(C[C@H]1C[C@@H]2c3cc(NC(=O)C4CCOCC4)ccc3O[C@@H]2[C@@H](CO)O1)NCc1cc(F)ccc1F | 0.984
C[C@H]1CCCCO[C@H](CN(C)C(=O)Nc2ccc(F)cc2)[C@@H](C)CN([C@@H](C)CO)C(=O)c2cc(NS(=O)(=O)c3ccc(Cl)cc3)ccc2O1 | 0.987
CC(C)(C)OC(=O)N1CCC(N)CC1 | 0.98
COc1cc(O)cc(OC)c1OC | 1.1
CN(C)[C@@H]1C(=O)[C@@H](C(N)=O)C(=O)[C@@]2(O)C(=O)[C@@H]3C(=O)c4c(O)c(NC(=O)CN5CCCC5)cc(F)c4C[C@H]3C[C@@H]12 | 0.0357 (active)
N[C@@H](C(=O)N[C@@H]1C(=O)N2C(C(=O)O)=C(Cl)CC[C@H]12)c1ccccc1 | 0.0311 (active)
CCc1cn([C@H]2C[C@@H](O)[C@@H](CO)O2)c(=O)[nH]c1=O | 0.827
C[C@@H]1CN([C@H](C)CO)C(=O)c2cccc(NC(=O)C3CC3)c2O[C@@H]1CN(C)S(=O)(=O)c1ccccc1 | 1.01
C[C@@H]1CN([C@H](C)CO)C(=O)c2cc(NS(=O)(=O)c3ccc(F)cc3)ccc2O[C@@H](C)CCCCO[C@@H]1CN(C)Cc1ccc(C(=O)O)cc1 | 1
Oc1c(Br)cc(Br)c2cccnc12 | 0.379
C[C@H](CO)N1C[C@H](C)[C@H](CN(C)S(=O)(=O)c2cccs2)Oc2ncc(-c3cccc(F)c3)cc2C1=O | 0.97
Cc1noc(C)c1S(=O)(=O)N(C)C[C@@H]1Oc2ccc(NS(C)(=O)=O)cc2CC(=O)N([C@@H](C)CO)C[C@H]1C | 1.01
COc1ccc(S(=O)(=O)N2C[C@H](O)COC[C@@H]3O[C@@H](CC(=O)NCCCN4CCOCC4)CC[C@H]32)cc1 | 0.999
Cc1cc(C2CCCCC2)n(O)c(=O)c1.NCCO | 0.0534 (active)
CC(CCC(=O)O)C1CCC2C3C(O)CC4CC(O)CCC4(C)C3CCC12C (configuration not stated) | 1.01
C[C@@H]1CN([C@@H](C)CO)C(=O)c2cc(NC(=O)C3CCCCC3)ccc2O[C@@H]1CN(C)C(=O)Nc1cccc2ccccc12 | 1.01
C[C@H](CO)N1C[C@H](C)[C@@H](CN(C)Cc2ccccc2)OCCCC[C@H](C)Oc2ccc(NC(=O)CCC(F)(F)F)cc2C1=O | 0.999
CO[C@H]1C[C@@H]2CC[C@@H](C)[C@@](O)(O2)C(=O)C(=O)N2CCCC[C@H]2C(=O)O[C@H]([C@H](C)C[C@@H]2CC[C@@H](OP(C)(C)=O)[C@H](OC)C2)CC(=O)[C@H](C)/C=C(\C)[C@@H](O)[C@@H](OC)C(=O)[C@H](C)C[C@H](C)/C=C/C=C\C=C\1C | 0.837
CC1(C)S[C@H]2[C@@H](NC(=O)[C@@H](N)c3ccccc3)C(=O)N2[C@@H]1C(=O)O | 1.01
COc1ccc(S(=O)(=O)Nc2ccc3c(c2)C(=O)N([C@@H](C)CO)C[C@H](C)[C@@H](CN(C)S(=O)(=O)c2cn(C)cn2)OCCCC[C@H](C)O3)cc1 | 0.994
COC(=O)CCC(C)C1CCC2C3C(O)CC4CC(O)CCC4(C)C3CC(O)C12C (configuration not stated) | 1.03
